For 14 compounds, percent growth results are on record in the supplement of paper PMC7866885, “A novel bicyclic 2,4-diaminopyrimidine inhibitor of Streptococcus suis dihydrofolate reductase” (PeerJ, 2021).

Molecules are shown by their SMILES. ± gives the standard deviation.

This assay concerns Streptococcus suis P1/7. Description: percent growth relative to DMSO control; higher = less growth inhibition. Particulars: 10 µM; incubation time 18 h. Here is the method:
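CLSI broth microdilution: 5x10^4 CFU of Streptococcus suis (strain P1/7 or HE06) incubated with 10 µM Pathogen Box compound in cation-adjusted Mueller Hinton broth, 37 °C, 5% CO2, 18 h. Growth read as OD600 and expressed as percent of the DMSO-treated control (100%); mean ± SD of three independent experiments.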
Consider `Nc1c2c(nc3sc4c(c13)CCCC4)CCCC2`, for which the percent growth was 97.3 ± 30%.
As to `O=C1O[C@@H](COc2ccon2)CN1c1cc(F)c(C2=CCN(Cc3ccccc3)CC2)c(F)c1`, the percent growth is -0.108 ± 0.19%.
Regarding `CC1(C)OB(O)c2ccc(C3=NOC(c4cc(Cl)c(F)c(Cl)c4)(C(F)(F)F)C3)cc21` (centres undefined), the percent growth came out at 0.819 ± 0.82%.
For the compound `O=C1O[C@@H](CO)CN1c1cc(F)c(C2=CCN(Cc3ccccc3)CC2)c(F)c1`, the percent growth came out at 13.5 ± 23%.
As to `CC(C)(C)C(O)C(Oc1ccc(-c2ccccc2)cc1)n1cncn1` (centres undefined), the percent growth turned out to be 86.6 ± 29%.
As for `CO/N=C(\C(=O)OC)c1ccccc1CO/N=C(\C)c1cccc(C(F)(F)F)c1`, the percent growth came out at 82 ± 16%.
For `CO[C@@H]1CN(c2ccc(C#CC3(O)CN4CCC3CC4)c(Cc3ccccc3)n2)C[C@H]1O` (some centres undefined) the value was 124 ± 50%; for `CO/C=C(/C(=O)OC)c1ccccc1Oc1cc(Oc2ccccc2C#N)ncn1`, 80.8 ± 20%.
`CCc1nn(C)c(C(=O)NCc2ccc(Oc3ccc(C)cc3)cc2)c1Cl`: the percent growth is 91.4 ± 28%.
`Cc1nn(C)c(C)c1NS(=O)(=O)c1c(Cl)cc(-c2ccnc(N3CCNCC3)c2)cc1Cl`: the percent growth was determined as 76.6 ± 7.2%.
In the case of `CC1COC(Cn2cncn2)(c2ccc(Oc3ccc(Cl)cc3)cc2Cl)O1` (centres undefined) it was 82.9 ± 29%; in that of `Cc1nn(Cc2ccccc2)c(Cl)c1C(=O)NC1CCCCCC1`, 93.1 ± 26%; in that of `Cc1cc(C2=NOC(c3cc(Cl)c(F)c(Cl)c3)(C(F)(F)F)C2)ccc1C(=O)NCc1ccc2c(c1)C(C)(C)OB2O` (centres undefined), 61.5 ± 40%.
In the case of `Cc1cccc(C(=O)Nc2ccnc(N(C)C3CCN(CC(C)C)CC3)c2)c1`, the percent growth was 67.9 ± 22%.
